Screen size: about 2,100 compounds; about 940 (45%) were called active.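 Rule for the calls: active = mean of three repeat readings of reporter signal inhibition above a set limit (cut at about 70% in these data); inactive = the rest.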 The set was probably picked from earlier hits. A selection follows.
Assay: retest of CHOP induction inhibitors, confirmation, cell-based (AID 504437);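 note: 0% = tunicamycin plus vehicle and 100% = wells lacking tunicamycin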
Settings: CHO-CHOP promoter luciferase reporter, tunicamycin-induced, luminescence; at 10 µM; active compounds read high

Row | Compound | inhibition
1 | O=C(Nc1ccccc1C(F)(F)F)c1cc(-c2ccc(O)cc2)on1 | 77.8% (active)
2 | CC(C)(C)C1C/C(=C/c2ccco2)C(=O)/C(=C/c2ccco2)C1 (stereo not drawn) | 85.1% (active)
3 | CC(C)(C)c1ccc(Oc2ccc(N)cc2)cc1 | 117% (active)
4 | Cc1cccc(OCc2nnc(SCc3nc4cc(C(F)(F)F)ccc4c(=O)[nH]3)o2)c1 | 114% (active)
5 | Cc1c(C(=O)Nc2cccc(Cl)c2)cn2c(nc3ccccc32)c1C#N | 33.5% (inactive)
6 | CCCCSc1nc2c(c(=O)n1CC)SC(C)C2 (stereo not drawn) | 58.6% (inactive)
7 | O=C(Nc1ccccc1Cl)/C(Cl)=C(\Cl)S(=O)c1ccccc1 (stereo not drawn) | 122% (active)
8 | Clc1cccc(CN2COc3c(cc(Cl)c4cccnc34)C2)c1 | -62% (inactive)
9 | COc1ccc(-n2c(SCC(=O)Nc3sc4c(c3C#N)CCCC4)nnc2-c2ccc(O)cc2)cc1 | 37.1% (inactive)
10 | NC(N)=N/N=C/c1ccc(OCc2ccc(Cl)cc2Cl)cc1 | -25.2% (inactive)
11 | CC(C)=CCc1c(O)c(CC=C(C)C)c2occ(-c3ccc(O)cc3)c(=O)c2c1O | 15.8% (inactive)
12 | CCOC(=O)c1c(C)[nH]c2c1-c1ccccc1C(=O)C2=O | 122% (active)
13 | N#CC(C(=O)c1ccc(S(=O)(=O)N2CCCCCC2)cc1)c1nc2ccccc2[nH]1 (stereo not drawn) | -6.4% (inactive)
14 | COc1cc(/C=N/NC(=O)Nc2ccccc2)ccc1OCCOc1ccccc1C | 86.2% (active)
15 | FC(F)(F)c1cc(-c2ccco2)nc(N2CCOCC2)n1 | 49.6% (inactive)
16 | C=C(C)C(=O)O[C@H]1C/C(C)=C\C(=O)/C=C(\C)[C@H](O)[C@@H]2OC(=O)C(=C)[C@@H]21 | 43.7% (inactive)
17 | C=C(C)COc1ccc(-c2n[nH]c(C)c2-c2ccccc2OC)c(O)c1 | 112% (active)
18 | OC(CNCC1CCCO1)Cn1c2ccc(Br)cc2c2cc(Br)ccc21 (stereo not drawn) | 81.5% (active)
19 | Cc1nc(SCC(=O)Nc2cc(C)on2)c2c3c(sc2n1)CCCC3 | 80.7% (active)
20 | COc1ccc(/C=C/C(=O)Nc2c(C)nn(C)c2C)cc1COc1ccc(Br)cc1 | 20.4% (inactive)
21 | CN1C(=O)/C(=C/c2ccc(C(=O)NC3CCCC3)cc2)Oc2ccccc21 | -73.2% (inactive)
22 | Cc1cccc(NC(=O)Nc2cccc(Oc3c(F)c(F)c(F)c(F)c3F)c2)c1 | 69.3% (inactive)
23 | COc1cccc(-c2nnc(NC(=O)c3ccc(S(=O)(=O)N(CC(C)C)CC(C)C)cc3)o2)c1 | 110% (active)
24 | CCCCCn1c(SCCC(C)C)nc2c1c(=O)[nH]c(=O)n2C | 97.6% (active)
25 | CC1=C/C(=N\OS(=O)(=O)c2ccccc2)C=CC1=O | 141% (active)
26 | Oc1cccc(C2c3[nH]c4ccccc4c3CCN2Cc2cnn(-c3ccccc3)c2)c1 (stereo not drawn) | -4.4% (inactive)

Row | Compound | inhibition
27 | OCCCNc1nccc(-c2cc(Nc3cccc(Cl)c3)ncn2)n1 | 121% (active)
28 | NC(=O)COc1ccc(C23CC4CC(CC(C4)C2)C3)cc1 | 7.3% (inactive)
29 | Cc1ccc(-c2csc(-c3c[nH]c4ccccc34)n2)cc1 | 53.5% (inactive)
30 | COC(=O)/C=C\C(=O)Nc1cccc([N+](=O)[O-])c1 | 101% (active)
31 | CCCCCCn1c(CN2CCCC(C)C2)nc2c1c(=O)n(C)c(=O)n2C (stereo not drawn) | 97.6% (active)
32 | Fc1ccccc1C(c1nnnn1Cc1ccc2c(c1)OCO2)N1CCN(Cc2ccccc2)CC1 (stereo not drawn) | 22.4% (inactive)
33 | CCOC(=O)C(C)Sc1nc2ccccc2c(=O)n1CC1CCCCC1 (stereo not drawn) | 61.7% (inactive)
34 | CCN(CC)S(=O)(=O)c1ccc2nc(COC(=O)c3n[nH]c4ccccc34)[nH]c2c1 | 66% (inactive)
35 | O=[N+]([O-])c1cccc(-c2nnc3c4ccccc4c4ccccc4n23)c1 | 23.3% (inactive)
36 | Clc1ccc(Nc2nc(-c3cccs3)cs2)nc1 | 124% (active)
37 | Oc1ccc(/C=N/N(Cc2ccccc2)c2ccccc2)cc1 | 30.1% (inactive)
38 | COc1cc(SC#N)ccc1N=Cc1c(C)[nH]n(-c2ccc(C)cc2)c1=O | 34% (inactive)
39 | COc1ccc(NC(=O)/C(C#N)=C\c2cc(OC)c(OCc3ccc(C(=O)O)cc3)cc2Br)cc1 | 17.8% (inactive)
40 | CCOC(=O)C1=C(c2ccc(OC)cc2)C(=O)c2ccccc2C1=O | 110% (active)
41 | O=C(Nc1cc(N2CCOCC2)ncn1)NC1(C(F)(F)F)Oc2ccc(Cl)cc2O1 (stereo not drawn) | 93.7% (active)
42 | CCCOc1ccc(Cc2c(Cl)nc(SC)nc2NC)cc1 | 104% (active)
43 | Cc1nnc(SCC(=O)N/N=C/c2cn(-c3ccccc3)nc2-c2ccc(F)cc2)n1-c1ccccc1 | -50.1% (inactive)
44 | O=C(Cn1cc(C(F)(F)F)ccc1=O)N/N=C/c1ccc(Cl)cc1Cl | 27.2% (inactive)
45 | COc1ccc(COC(=O)c2n[nH]c3ccccc23)cc1F | 15.5% (inactive)
46 | O=C(NNc1ccccc1Cl)C(O)(c1cccc(C(F)(F)F)c1)c1cccc(C(F)(F)F)c1 | 54.8% (inactive)
47 | O=C(Nc1nnc(COc2ccccc2)s1)Nc1ccccc1F | 1% (inactive)
48 | Fc1ccccc1/C=C1\CCCC2=C1Nc1ncnn1C2c1ccccc1F (stereo not drawn) | 6.7% (inactive)
49 | CCOC(=O)c1cc2cc(-c3c(C(=O)OCC)oc4cc(O)cc(O)c4c3=O)ccc2o1 | 46.1% (inactive)
50 | FC(F)(F)c1cc(C(F)(F)F)c2ccc(N3CCN(c4ccccc4)CC3)nc2n1 | 61.6% (inactive)
51 | O=C(CCl)N(Cc1cccc([N+](=O)[O-])c1)c1cccc(Cl)c1 | 118% (active)
52 | COc1cc(/C=N/O)cc(Br)c1OCc1cccc(Cl)c1 | 138% (active)

Row | Compound | inhibition
53 | Cc1cc(-c2n[nH]c(=S)n2/N=C/C(Br)=C/c2ccccc2)n[nH]1 | 106% (active)
54 | CCSc1nc(C)nc2c1oc1ccccc12 | 19.6% (inactive)
55 | Cc1cc(C(=O)CCl)c(C)n1CC1COc2ccccc2O1 (stereo not drawn) | -124% (inactive)
56 | Cc1ccc(NC(=O)/C(=C/c2ccc([N+](=O)[O-])cc2)NC(=O)c2ccccc2)cc1 | -5.3% (inactive)
57 | Cc1ccc(-n2nc(C)c(/C=N/NC(=O)c3cccs3)c2Cl)cc1 | -50.9% (inactive)
58 | O=C1C=C(c2ccc(Cl)cc2)C(=O)N1Nc1ccccc1 | -116% (inactive)
59 | O=C(/C=C/c1ccc(F)cc1)Nc1cccc(S(=O)(=O)Nc2cccc(C(F)(F)F)c2)c1 | 7.6% (inactive)
60 | O=[N+]([O-])c1cc(S(=O)(=O)CCCN2CCOCC2)ccc1F | -45.2% (inactive)
61 | O=[N+]([O-])c1c(NCCO)cc(Sc2nc3ccccc3s2)c2nonc12 | -6.6% (inactive)
62 | C=CCn1c(C)cc(C2=NNC(=NCC)SC2)c1C | 136% (active)
63 | CCCc1nc2ccccc2c(C(=O)OCC(=O)c2ccc3c(c2)NC(=O)CO3)c1CC | -11.4% (inactive)
64 | CSc1nc2sc3c(c2c(=O)[nH]1)CCc1ccccc1-3 | 12.2% (inactive)
65 | O=C(CC(NC(=O)c1ccccc1)c1ccccc1)Nc1ccc(F)c(F)c1 (stereo not drawn) | 67.4% (inactive)
66 | CCOc1ccc2nc(Nc3nc4ccc(NC(C)=O)cc4s3)sc2c1 | 56.5% (inactive)
67 | CCCCCCC(=O)N(O)C1CC(=O)N(c2ccccc2)C1=O (stereo not drawn) | 16.2% (inactive)
68 | CSc1nc(-c2ccccc2)nc(C(Cl)Cl)n1 | 96.2% (active)
69 | COc1cc(C(=O)OC(C)C(=O)NCC2CCCCC2)cc(NC(=O)c2ccco2)c1OC (stereo not drawn) | 93% (active)
70 | Cc1ccc(-n2ncc3c2ncn2nc(-c4ccco4)nc32)c(C)c1 | -1.3% (inactive)
71 | CS(=O)(=O)N(CC(=O)Nc1ccc(Cl)c(Cl)c1)C1CCCCC1 | 33.2% (inactive)
72 | CC(C)Cc1cc(C(=O)Nc2cc(Br)ccc2O)no1 | 22.3% (inactive)
73 | CCCCc1nc(NCCN)c(C#N)c2c1CSC(C)(C)C2 | 82.5% (active)
74 | NC(=O)CC(NC(=O)Cc1cccc2ccccc12)c1ccc(NCc2cc(F)ccc2F)c([N+](=O)[O-])c1 (stereo not drawn) | 87.6% (active)
75 | O=C(/C=C/Sc1ncn[nH]1)c1ccc(Cl)cc1 | 98% (active)
76 | Cc1ccc(NC(=S)NC(NC(=O)Cc2cccc3ccccc23)C(Cl)(Cl)Cl)cc1 (stereo not drawn) | 72.1% (active)
77 | Cc1c(-c2ccccc2)n[nH]c1C(=O)N=Nc1c(O)[nH]c2ccccc12 | -12.3% (inactive)
78 | O=C(CCl)Nc1ccc(Sc2ccc(NC(=O)CCl)cc2)cc1 | 113% (active)

Reference: PubChem BioAssay AID504437 (Emory University Molecular Libraries Screening Center, 2011)
